In the library only some 1.4% were active in any assay of this set; here they are far more common.
H9c2 protect – protects H9c2 cardiomyocytes from peroxide injury. H2O2 injury protection, ATPLite, 2 h. protection from H2O2 cell death, % at 20 µM. actives 0.63% (n = 360,000);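 active = compounds giving at least 50% protection of heart cells from peroxide-induced death in the single-dose screen, raw or plate-pattern-corrected value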;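 also: 0% = DMSO wells with peroxide and 100% = DMSO wells without peroxide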
p-CIP stab down – compounds decreasing mouse p/CIP protein stability. decrease of EGFP signal, % at 10 µM. F442A p/CIP-EGFP cells, EGFP fluorescence, 16 h. actives 0.01% (n = 290,000);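 active = EGFP signal decrease of at least 30% at 10 µM or well 3 SD below plate mean, unless failing retest; inactive = the rest, including hits failing retest or dose response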
Target sequence (Q05BA5 1-1403): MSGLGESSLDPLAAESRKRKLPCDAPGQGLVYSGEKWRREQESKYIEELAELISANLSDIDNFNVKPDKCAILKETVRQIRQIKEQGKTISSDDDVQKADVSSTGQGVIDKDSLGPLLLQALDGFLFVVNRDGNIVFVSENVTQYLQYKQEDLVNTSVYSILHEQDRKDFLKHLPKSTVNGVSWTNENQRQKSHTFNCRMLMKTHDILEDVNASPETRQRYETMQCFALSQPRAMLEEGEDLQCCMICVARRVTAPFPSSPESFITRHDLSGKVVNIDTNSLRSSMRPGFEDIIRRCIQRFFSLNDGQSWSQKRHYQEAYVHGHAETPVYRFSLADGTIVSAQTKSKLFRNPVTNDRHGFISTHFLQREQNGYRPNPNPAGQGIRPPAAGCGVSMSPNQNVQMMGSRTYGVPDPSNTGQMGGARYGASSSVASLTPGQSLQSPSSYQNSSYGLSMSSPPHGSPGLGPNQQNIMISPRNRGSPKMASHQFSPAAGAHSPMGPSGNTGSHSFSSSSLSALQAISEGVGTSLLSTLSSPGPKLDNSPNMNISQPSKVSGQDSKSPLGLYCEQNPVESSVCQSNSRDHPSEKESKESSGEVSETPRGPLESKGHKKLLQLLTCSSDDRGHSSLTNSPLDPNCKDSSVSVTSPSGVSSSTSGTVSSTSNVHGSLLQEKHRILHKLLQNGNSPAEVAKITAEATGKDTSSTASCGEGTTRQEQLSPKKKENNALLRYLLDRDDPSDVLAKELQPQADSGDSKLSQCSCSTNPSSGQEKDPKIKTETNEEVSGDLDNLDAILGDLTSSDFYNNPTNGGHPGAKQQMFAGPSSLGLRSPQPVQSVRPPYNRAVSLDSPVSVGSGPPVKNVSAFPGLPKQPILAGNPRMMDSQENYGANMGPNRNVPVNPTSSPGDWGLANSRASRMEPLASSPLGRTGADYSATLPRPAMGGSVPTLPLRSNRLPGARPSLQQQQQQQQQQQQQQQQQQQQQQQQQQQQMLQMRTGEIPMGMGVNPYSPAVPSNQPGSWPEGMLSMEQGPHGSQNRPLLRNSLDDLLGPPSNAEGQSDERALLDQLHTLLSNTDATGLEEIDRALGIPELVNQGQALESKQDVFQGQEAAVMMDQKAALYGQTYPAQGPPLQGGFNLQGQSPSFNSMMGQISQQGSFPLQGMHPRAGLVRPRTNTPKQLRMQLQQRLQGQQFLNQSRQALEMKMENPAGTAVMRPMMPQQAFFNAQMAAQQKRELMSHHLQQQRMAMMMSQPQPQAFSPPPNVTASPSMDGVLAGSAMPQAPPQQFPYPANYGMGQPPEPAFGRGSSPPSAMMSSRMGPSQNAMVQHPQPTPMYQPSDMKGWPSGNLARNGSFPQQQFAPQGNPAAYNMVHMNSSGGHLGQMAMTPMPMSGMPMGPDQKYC
Yeast superoxide – yeast age-related superoxide inhibition as caloric restriction mimetic; S. cerevisiae aged cells, superoxide DHE fluorescence; hits give low values; superoxide response (% of plate mean), % at 10 µM; actives 0.18% (n = 330,000);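 active = superoxide response under a set limit, about three screen SD below normal, cut at about 65% in these data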;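 also: yeast aged for seven days with compound at 30 °C before DHE staining; 100% = average MFI of all compound-treated wells on the plate with controls excluded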
beta cell repl – induces beta-cell replication in MIN6 cells | MIN6 cells proliferation, ATPlite luminescence, 48 h; cells starved in 0.2% serum; 100% = growth in 10% serum | proliferation, % at 10 µM | actives 0.29% (n = 330,000) | AID 2380;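 active = compounds whose signal lies at least 3.5 SD above the mean of all wells on their plate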;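 also: 0% = DMSO-treated cells in low-serum medium and 100% = 10% serum control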
V-ATPase pHluor – alters yeast V-ATPase proton transport; actives 0.37% (n = 350,000); response, % at 10 µM; AID 504577; S. cerevisiae, pHLuorin cytosolic pH fluorescence; in the data active = response mostly above about 7.3%, no sharp cut-off; inactive = mostly below about 5.4%; also: actives read high
HSV replic up – HSV replication enhancement; HSV replication augmentation in cells, fold increase; AID 1956; maximum fold increase; actives 0.005% (n = 220,000); in the data active = maximum fold increase above about 1.5; inconclusive = no clear call, values can overlap the other calls; tested in PC3 cells
CR mimetic CP – yeast aging superoxide inhibition, cherry pick confirmation; actives 1% (n = 850); AID 434994; superoxide response (% of plate), % at 10 µM; S. cerevisiae aging, superoxide DHE fluorescence; hits give low values; shares compounds with Yeast superoxide;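 active = superoxide signal below 65% of the plate average of sample wells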;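 also: cells aged with compound for 7 days at 30 degrees C before staining; 100% equals mean DHE fluorescence of all compound wells on the plate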
DHE counter – counter-screen for compounds affecting DHE oxidation and fluorescence in yeast; S. cerevisiae BY4741, flow cytometry; hits give low values; fluorescence response, % at 10 µM; shares compounds with Yeast superoxide; 850 tested, under 10 active;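 active = fluorescence response below 15%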;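 also: percent of the mean fluorescence averaged over all compound wells on the plate; lower means stronger quenching of DHE signal or ROS scavenging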
The depositor's hits bear a star; i = inactive; ? = inconclusive; . = no result shown; ! = not active in a repeat.

SMILES | H9c2 protect | p-CIP stab down | Yeast superoxide | beta cell repl | V-ATPase pHluor | HSV replic up | CR mimetic CP | DHE counter
Cc1ccc(C(=O)N2CCN(c3ncccn3)CC2)cc1 | 4 | -2 | 65* | -1 | 2 | . | 97 | 93
Cc1nnc(NC(=O)C2CSC3(C)CCC(=O)N23)s1 (configuration not stated) | 1 | . | 100 | -2 | -4 | . | . | .
Cc1cc2c(ncn2C)c(NS(=O)(=O)c2ccc(F)cc2)c1C | 8 | -8 | 101 | 1 | -1 | . | . | .
O=c1c2ccccc2ncn1Cc1ccccc1 | 4 | -8 | 57* | 3 | 1 | i | 98 | 95
O=C(NCc1ccco1)c1nn(-c2ccccc2)c(=O)c2ccccc12 | 11 | 1 | 62* | -2 | -1 | i | 90 | 107
CCn1c(=O)cc(OCC(=O)NCCCN2CCCC2=O)c2ccccc21 | -1 | 17 | 91 | 0 | 1 | . | . | .
O=C(COC(=O)c1ccc([N+](=O)[O-])o1)Nc1cccc(S(=O)(=O)N2CCOCC2)c1 | 45 | -7 | 104 | 0 | 1 | i | . | .
O=C(CC1CCCCC1)NCCS(=O)(=O)N1CCN(c2ccccc2)CC1 | 0 | . | 64* | -1 | 4 | . | 96 | 107
Cc1ccccc1NS(=O)(=O)c1ccc(C(=O)NCC(c2ccccc2)N(C)C)cc1 (configuration not stated) | -4 | -12 | 123 | -2 | 2 | . | . | .
CCCCOc1ccc(-c2cc(C(=O)NNC(=S)NCC)c3ccccc3n2)cc1 | -19 | 13 | 62* | -6 | -4 | i | 123 | 106
c1cnc2c(c1)ccc1cccnc12 | 60* | 3 | 64*! | -4 | -2 | i | 89 | 105
CCC(=O)OCOc1ccc(/C=C2/CCC(CN(C)C)C2=O)cc1 (configuration not stated) | -23 | . | . | . | -2 | . | . | .
O=C(O)c1ccc(-c2nnc(-c3ccccc3)o2)cc1 | -2 | 1 | 99 | 1 | -3 | . | . | .
Cc1cc([N+](=O)[O-])ccc1NC(=O)C(C)N1CCN(c2ccccn2)CC1 (configuration not stated) | -1 | -1 | 116 | 2 | 3 | i | 84 | 96
CCc1ccccc1N(C(=O)c1snc(C(N)=O)c1N)C(C(=O)NCC1CCCO1)c1ccc(C)o1 (configuration not stated) | -1 | -33 | 112 | -1 | -1 | . | . | .
C#CCSc1nnc(-c2ccc([N+](=O)[O-])cc2)o1 | -3 | -11 | 54* | -3 | 2 | i | 73 | 93
CNC(=O)COc1coc(CN2CCN(c3ccc(F)cc3)CC2)cc1=O | 5 | 1 | 92 | 1 | -1 | . | . | .
COC(=O)c1ccc(S(=O)(=O)c2ccccc2)c(N)c1 | 0 | -6 | 98 | 3 | -3 | i | . | .
O=C(Nc1ccc(N2CCOCC2)cc1)c1ccc([N+](=O)[O-])o1 | -16 | -13 | 121 | -2 | 3 | . | . | .
O=C1/C(=C/c2cccnc2)CCC/C1=C\c1cccnc1 | . | -1 | 65* | . | . | i | 104 | 87
O=C(NCc1nnnn1-c1ccc(F)cc1)c1ccc(S(=O)(=O)N2CCOCC2)cc1 | 0 | . | . | . | 1 | . | . | .
Cc1ccc(N(C(=O)Cn2nnc3ccccc32)C(C(=O)NC2CCCCC2)c2cn(C)nc2C)cc1 (configuration not stated) | 1 | -12 | 127 | -2 | 1 | i | . | .
Cc1nc2ccccc2c(=O)n1/N=C/c1cc(Br)ccc1O | 54* | -2 | 64* | 2 | 1 | . | 106 | 104
CC(C)=NNC(=O)c1c(O)c2ccccc2[nH]c1=O | 5 | -2 | 62* | -4 | 2 | i | 83 | 94
COc1ccc(CC(=O)OCC(=O)Nc2cc(Cl)ccc2C)cc1 | 1 | . | 63* | 3 | 6 | . | 98 | 92
SMILES | H9c2 protect | p-CIP stab down | Yeast superoxide | beta cell repl | V-ATPase pHluor | HSV replic up | CR mimetic CP | DHE counter
CCN(CCn1cccn1)Cc1nc(-c2ccccc2)no1 | -1 | -5 | 93 | -3 | 0 | i | . | .
COc1ccc(-n2c(C)cc(C(=O)CN3CCC(C)CC3)c2C)cc1 | 0 | 2 | 65* | -5 | -4 | i | 104 | 89
COc1ccc(S(=O)(=O)Nc2c(NC3CCCCC3)c3ccccc3oc2=O)cc1 | 7 | -1 | 86 | 4 | -3 | . | . | .
CSc1ncc(Cl)c(C(=O)Nc2ccccc2Cl)n1 | -5 | -10 | 98 | 2 | -2 | i | 101 | 89
CCOc1ncccc1C(=O)N1CCN(c2cccc(C)c2C)CC1 | 1 | -9 | . | . | 1 | i | 114 | 107
COc1ccc(C(=O)N2CCCC(C)(C(=O)NS(=O)(=O)C3CC3)C2)cc1 (configuration not stated) | 3 | . | . | . | . | . | . | .
COc1cc(/C=N/Nc2ccccc2)ccc1O | 0 | -3 | 98 | -4 | 1 | . | . | .
COc1cccc(C(O)c2ncc(-c3ccccc3)[nH]2)c1 (configuration not stated) | -3 | . | . | . | . | . | . | .
Cc1ccc(C(=O)Nc2cccc(NC(=O)c3ccc(C)c([N+](=O)[O-])c3)n2)cc1[N+](=O)[O-] | 1 | -10 | 61* | -2 | -1 | . | 94 | 104
CC1CCN(C(=O)c2[nH]cnc2C(=O)N2CCN(c3ccccc3)CC2)CC1 | 6 | . | 91 | 1 | 4 | . | . | .
CCOc1ccc(CCNC(=O)COc2cc(=O)n(C)c3ccccc23)cc1OCC | -4 | -11 | 104 | 0 | -3 | i | . | .
COc1cc(S(=O)(=O)Nc2ccccc2C)ccc1Cl | -9 | 2 | 98 | -2 | 0 | i | 100 | 100
O=[N+]([O-])c1ccc(/C=C/c2ccncc2)cc1 | 4 | -2 | 62* | . | 2 | i | . | .
Cc1cccc(NC(=O)CCS(=O)(=O)c2ccc(Br)cc2)c1 | 0 | -8 | 100 | -2 | -1 | . | . | .
O=C(Nc1nnc(-c2cccs2)o1)c1cccc(F)c1 | 14 | . | 99 | -4 | 6 | i | . | .
CCOc1ccc2nc(SCC(=O)c3ccc(C)s3)sc2c1 | -14 | 4 | 107 | 0 | 2 | i | . | .
CC1CCCC(NC(=O)/C=C/c2c(F)cccc2Cl)C1C (configuration not stated) | -1 | . | 93 | -6 | 0 | . | . | .
O=c1c2cc(Br)ccc2nc(-c2ccc([N+](=O)[O-])cc2)n1O | 9 | -8 | 87 | -5 | 0 | i | . | .

Bioassay records from PubChem.
